MCL1 BIM primary – disrupts human MCL1 binding to BIM-BH3 peptide; Q07820; GST-MCL1 / FITC-Bim-BH3 fluorescence polarization; inhibition, % at 10.9 µM; 320,000 tested, 0.68% active; AID 2057;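 active = inhibition above the mean inhibition of all tested compounds plus 3 SD, set per campaign, cut at about 40% in these data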;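 also: higher means more loss of mP so more displacement of Bim peptide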
Mcl1 Bid PPI – disrupts binding of human Mcl-1 to Bid peptide. Q07820. TR-FRET Mcl-1/Bid-Dy647 peptide binding, 1536-well. inhibition, % at 21.7 µM. 220,000 tested, 0.97% active;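 active = compounds that cut the binding signal by more than half at the single screening dose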;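 also: His-tagged Mcl-1 with europium anti-His antibody binding Bid BH3 peptide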
Mcl1-Noxa inh – Mcl-1/Noxa interaction inhibition; Q07820; TR-FRET Mcl-1/Noxa peptide binding, 2 h; inhibition, % at 21.7 µM; 220,000 tested, 1.5% active;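 active = compounds that cut the protein-peptide binding signal by more than 50% relative to plate controls in a single-dose test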;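 also: His-tagged Mcl-1 with rhodamine Noxa BH3 peptide and terbium anti-His antibody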
GLD-1 TGE inh – GLD-1-TGE RNA interaction inhibition (C. elegans); Q17339; purified GLD-1 + fluorescein TGE RNA, fluorescence polarization; inhibition, % at 5.96 µM; 320,000 tested, 0.44% active; AID 2280;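 active = percent inhibition above a per-plate cutoff, the plate mean of test compounds plus 3 SD, cut at about 30% in these data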
BCLXL inh – Bcl-xL (human) inhibition; 320,000 tested, 0.7% active; GST-Bcl-xL / FITC-Bim BH3 peptide fluorescence polarization; inhibition, % at 10.9 µM; Q07817;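 active = inhibition above the mean of all tested compounds plus 3 SD, cutoff set per campaign, cut at about 30% in these data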;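 also: inhibitors lower millipolarization by displacing the labeled peptide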
Target sequence (Q07817 whole entry, looked up): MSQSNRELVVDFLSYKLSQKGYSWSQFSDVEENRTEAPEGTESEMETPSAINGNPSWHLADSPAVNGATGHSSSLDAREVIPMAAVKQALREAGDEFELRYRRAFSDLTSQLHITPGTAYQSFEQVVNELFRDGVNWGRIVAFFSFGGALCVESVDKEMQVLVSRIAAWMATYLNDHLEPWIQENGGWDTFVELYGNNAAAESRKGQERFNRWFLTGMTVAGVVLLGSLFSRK
Mcl-1 Bim block – human Bim-Mcl-1 interaction inhibition; Q07820; Bead-based flow cytometry, Bim peptide-Mcl-1 binding; inhibition, % at 10 µM; 190,000 tested, 0.1% active; AID 1009; in the data active = inhibition above about 40%
Hits are given with their value; n = inactive; x = no result given. Most compounds without a hit are left out; they make up all but 2.3% or so of the library.

SMILES	MCL1 BIM primary	Mcl1 Bid PPI	Mcl1-Noxa inh	GLD-1 TGE inh	BCLXL inh	Mcl-1 Bim block
CSc1nc(NCc2ccco2)c2c3c(sc2n1)CN(C)CC3	n	n	57.3	n	n	n
O=[N+]([O-])c1ccccc1/C=C/C=N/n1c(-c2cc(-c3ccccc3)n[nH]2)n[nH]c1=S	n	n	57.8	n	n	x
CCOC(=O)N1CC=C2C(C#N)=C(N)C(C#N)(C#N)[C@H](c3ccc(OC(C)C)c(OCC)c3)[C@H]2C1	n	n	n	n	n	n
COc1ccc(CCNC(=O)CCS(=O)(=O)Cc2ccccc2C)cc1OC	n	x	x	n	n	x
Cc1ccccc1NS(=O)(=O)c1cc(C(=O)N2CCCC2)ccc1C	n	n	n	n	47.8	n
Cc1ccc(-c2csc(NC(=O)c3ccc(C)o3)n2)cc1	n	n	n	n	n	n
CC(C)c1ccc(C2C3CSCC=C3C(C#N)=C(N)C2(C#N)C#N)cc1 (stereo unspecified)	n	n	n	n	n	n
Cc1oc2c(cc(NS(=O)(=O)c3ccc4c5c(cccc35)C(=O)N4)c3ccccc32)c1C(=O)OC(C)C	n	n	n	n	n	n
O=C(Nc1ccc(S(=O)(=O)Nc2ncccn2)cc1)c1ccc2ncsc2c1	n	89.9	59.6	n	n	x
Cc1cccc(NC(=O)C2CCCN(c3nc(C)cc(C)n3)C2)c1 (stereo unspecified)	n	n	n	n	n	n
O=C1S/C(=C\c2ccc(O)c([N+](=O)[O-])c2)C(=O)N1c1ccccc1Cl	n	n	n	n	n	n
N#CC1=C(S)N(c2ccccc2)C(c2cccs2)NC1=O (stereo unspecified)	n	n	n	n	n	n
Cc1cccc(COC(=O)C(Cc2ccccc2)NC(N)=O)c1 (stereo unspecified)	n	x	x	n	n	x
CN1CCC(N(C)CC(=O)Nc2ccc3c(c2)OC(F)(F)O3)CC1	n	60	n	n	n	x
CCc1ccc(S(=O)(=O)Nc2ccc(O)c3c(=O)cc(-c4ccccc4Cl)oc23)cc1	n	n	n	n	n	x
Cc1nnc(N2C(=O)C(O)=C(C(=O)c3ccco3)C2c2ccc(F)cc2)s1 (stereo unspecified)	n	n	n	45.0	33.0	n
O=C(O)[C@@H]1[C@H]2C[C@H]3c4[nH]c5ccccc5c4CCN3C[C@@H]2CC[C@@H]1O	n	x	x	n	n	x
COc1ccc(CC(=O)Nc2ccc(N(C)C)c3ccccc23)cc1	n	x	x	n	n	x
CCN(c1ccc(OC)cc1)S(=O)(=O)c1ccc(-c2ccc(=O)[nH]n2)o1	n	x	x	n	n	x
Cn1c(=O)c2[nH]c(CN(Cc3ccccc3)Cc3ccccc3)nc2n(C)c1=O	n	n	n	34.5	n	n
CC(=O)Nc1sc2c(c1C(N)=O)CCCC2	n	n	n	n	n	n
O=C(N/N=C/c1cc2cc3c(cc2nc1Cl)OCCO3)c1ccccc1O	n	60.5	71.3	n	n	n
Clc1ccc2nc(COc3ccccc3)[nH]c2c1	n	x	x	n	n	x
CC(C)CN(C(=O)CN(C)C(=O)c1ccco1)c1c(N)n(CC(C)C)c(=O)[nH]c1=O	n	x	x	n	n	x
O=C(O)c1cccc(-n2cccc2/C=C2/NC(=O)N(c3ccc(Cl)cc3)C2=O)c1	x	98.2	113.0	x	x	n
SMILES	MCL1 BIM primary	Mcl1 Bid PPI	Mcl1-Noxa inh	GLD-1 TGE inh	BCLXL inh	Mcl-1 Bim block
CC1C(c2ccccc2)N(C)CCC12NC(=O)NC2=O (stereo unspecified)	n	88	n	n	n	n
COc1ccc(NC2c3ncccc3C(=O)N2Cc2cccs2)cc1 (stereo unspecified)	n	n	n	n	n	n
O=C1Nc2ccccc2/C1=N/N=C/c1ccc(-c2ccc([N+](=O)[O-])cc2)o1	x	89	80	x	x	n
Cn1cc(/C=C/c2cc[n+](C)cc2)c2cc(Cl)ccc21	n	x	x	52	n	x
Cc1cccc(/N=C/c2c(O)[nH]c3ccccc23)n1	n	n	n	n	n	n
Oc1cc2ccccc2cc1-c1n[nH]c(=S)o1	n	57	n	n	n	n
COC(=O)c1ccc(C2Nc3ccc(/C(C)=N/NC(=O)C(OC)c4ccccc4)cc3C3C=CCC32)cc1 (stereo unspecified)	61	x	x	n	34	n
CNS(=O)(=O)c1ccc2nc(NC(=O)c3ccc(N4C(=O)CCC4=O)cc3)sc2c1	n	n	60	n	n	n
